# Measurements: PubChem BioAssay
# Unmarked numbers belong to inactive results. For some of these results: Measured potencies and affinities stand elsewhere. Active and inactive are the calls of the source. Unless noted, the rule behind the calls is not given here.
# Experiments:
# [1] = antimalarial activity against Dd2 strain (AID 2302;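 active = growth inhibition above 50% at the single 2 µM test dose, taken to imply half-maximal potency below 2 µM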;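 note: 0% = DMSO untreated growth and 100% = chloroquine plus artemisinin killed control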); conditions: P. falciparum Dd2 in RBCs, LDH growth readout, 72 h; at 2 µM; stronger effect = higher value
# [2] = HepG2 cytotoxicity, primary screen, cytotoxicity control for P. falciparum antimalarial project, cell-based, ATP luminescence (AID 2303;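 active = inhibition above 50%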;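 note: 0% = DMSO wells and 100% = digitonin-killed cells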); conditions: HepG2 viability, 24-48 h, at 10 µM, stronger effect = higher value
# [3] = biological target: L-lactate dehydrogenase (Plasmodium falciparum (isolate CDC / Honduras)) (UniProt Q27743); experiment: PfLDH activity inhibition – cell lysate, 3D7 strain, counter-screen for P. falciparum growth inhibition project (AID 2304);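 note: 0% = vehicle and 100% = reference inhibitor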; conditions: P. falciparum 3D7 crude extract, LDH APAD/NBT absorbance; at 2 µM; stronger effect = higher value
# L-lactate dehydrogenase (Plasmodium falciparum (isolate CDC / Honduras)), sequence (Q27743 whole entry, looked up): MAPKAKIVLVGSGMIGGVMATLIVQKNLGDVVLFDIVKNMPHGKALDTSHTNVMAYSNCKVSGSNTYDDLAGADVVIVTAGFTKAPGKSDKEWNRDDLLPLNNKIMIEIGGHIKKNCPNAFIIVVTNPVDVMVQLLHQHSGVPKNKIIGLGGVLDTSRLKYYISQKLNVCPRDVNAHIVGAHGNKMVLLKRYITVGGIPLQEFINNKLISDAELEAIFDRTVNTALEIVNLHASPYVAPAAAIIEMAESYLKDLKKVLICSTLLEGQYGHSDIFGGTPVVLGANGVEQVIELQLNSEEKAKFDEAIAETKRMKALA
# [4] = inhibition of 3D7 malaria parasite growth – strain 3D7 (AID 2306);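 note: 0% = DMSO wells and 100% = chloroquine plus artemisinin control wells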; conditions: P. falciparum 3D7 erythrocytic growth, LDH absorbance, 72 h; at 2 µM; stronger effect = higher value
# [5] = biological target: Calcium-dependent protein kinase 1 (Plasmodium falciparum (isolate 3D7)) (UniProt P62344); experiment: PfCDPK1 kinase inhibitors, biochemical, TCAMS library (AID 1159585; cut-off not given, nearly all actives have IC50 up to about 0.98 µM;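 note: inhibitors leave more ATP so luminescence rises with inhibition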); conditions: recombinant PfCDPK1, Kinase-Glo ATP depletion luminescence
# Calcium-dependent protein kinase 1 (Plasmodium falciparum (isolate 3D7)), sequence (P62344 whole entry, looked up): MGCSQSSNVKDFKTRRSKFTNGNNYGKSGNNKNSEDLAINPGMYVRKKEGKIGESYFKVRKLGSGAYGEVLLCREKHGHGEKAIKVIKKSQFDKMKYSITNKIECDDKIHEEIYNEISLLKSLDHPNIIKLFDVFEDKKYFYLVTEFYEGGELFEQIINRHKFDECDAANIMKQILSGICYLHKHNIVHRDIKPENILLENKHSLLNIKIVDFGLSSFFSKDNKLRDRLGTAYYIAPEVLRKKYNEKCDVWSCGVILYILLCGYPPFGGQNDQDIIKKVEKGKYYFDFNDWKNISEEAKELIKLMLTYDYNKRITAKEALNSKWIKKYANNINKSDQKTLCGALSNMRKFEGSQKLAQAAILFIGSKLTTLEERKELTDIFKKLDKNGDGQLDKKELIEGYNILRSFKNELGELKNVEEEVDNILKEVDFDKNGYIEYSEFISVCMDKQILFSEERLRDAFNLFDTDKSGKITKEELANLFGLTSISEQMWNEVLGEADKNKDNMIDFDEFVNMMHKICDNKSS
# [6] = biological target: Plasmodium falciparum protein kinase 6 (PK6, PF3D7_1337100) (UniProt Q8IDW1); experiment: PfPK6 kinase inhibitors, biochemical, TCAMS library (AID 1159586); conditions: recombinant PfPK6, Kinase-Glo ATP depletion luminescence
# Plasmodium falciparum protein kinase 6 (PK6, PF3D7_1337100), sequence (Q8IDW1 1-305): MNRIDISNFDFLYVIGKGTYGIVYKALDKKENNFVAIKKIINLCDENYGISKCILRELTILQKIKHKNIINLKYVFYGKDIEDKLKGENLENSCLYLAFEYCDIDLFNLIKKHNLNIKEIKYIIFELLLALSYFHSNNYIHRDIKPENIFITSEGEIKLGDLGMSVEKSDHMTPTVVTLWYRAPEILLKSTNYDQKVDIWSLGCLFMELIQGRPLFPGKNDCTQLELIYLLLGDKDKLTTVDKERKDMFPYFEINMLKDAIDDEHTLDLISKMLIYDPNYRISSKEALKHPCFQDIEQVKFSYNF
# [7] = biological target: Protein kinase 7 (PK7), Plasmodium falciparum 3D7 (PF3D7_0213400) (UniProt Q7YTF7); experiment: inhibition of Plasmodium PK7 catalytic activity – biochemical, TCAMS antimalarial set, Kinase-Glo luminescence (AID 1159587); conditions: recombinant PfPK7, Kinase-Glo ATP depletion luminescence
# Protein kinase 7 (PK7), Plasmodium falciparum 3D7 (PF3D7_0213400), sequence (Q7YTF7 1-343): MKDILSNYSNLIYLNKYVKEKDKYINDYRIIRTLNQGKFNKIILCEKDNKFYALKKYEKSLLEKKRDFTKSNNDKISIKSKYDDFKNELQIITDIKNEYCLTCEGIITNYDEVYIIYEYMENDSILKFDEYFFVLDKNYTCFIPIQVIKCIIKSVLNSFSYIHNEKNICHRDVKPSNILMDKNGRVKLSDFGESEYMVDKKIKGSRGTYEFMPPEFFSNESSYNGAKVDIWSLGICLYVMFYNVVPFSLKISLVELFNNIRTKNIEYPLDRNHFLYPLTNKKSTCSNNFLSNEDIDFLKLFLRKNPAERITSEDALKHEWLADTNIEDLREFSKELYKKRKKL
# [8] = biological target: Calcium-dependent protein kinase 4 (Plasmodium falciparum (isolate 3D7)) (UniProt Q8IBS5); experiment: PfCDPK4 kinase inhibitors, biochemical, TCAMS library (AID 1159588; cut-off not given, nearly all actives have IC50 up to about 0.91 µM); conditions: recombinant PfCDPK4, Kinase-Glo ATP depletion luminescence
# Calcium-dependent protein kinase 4 (Plasmodium falciparum (isolate 3D7)), sequence (Q8IBS5 whole entry, looked up): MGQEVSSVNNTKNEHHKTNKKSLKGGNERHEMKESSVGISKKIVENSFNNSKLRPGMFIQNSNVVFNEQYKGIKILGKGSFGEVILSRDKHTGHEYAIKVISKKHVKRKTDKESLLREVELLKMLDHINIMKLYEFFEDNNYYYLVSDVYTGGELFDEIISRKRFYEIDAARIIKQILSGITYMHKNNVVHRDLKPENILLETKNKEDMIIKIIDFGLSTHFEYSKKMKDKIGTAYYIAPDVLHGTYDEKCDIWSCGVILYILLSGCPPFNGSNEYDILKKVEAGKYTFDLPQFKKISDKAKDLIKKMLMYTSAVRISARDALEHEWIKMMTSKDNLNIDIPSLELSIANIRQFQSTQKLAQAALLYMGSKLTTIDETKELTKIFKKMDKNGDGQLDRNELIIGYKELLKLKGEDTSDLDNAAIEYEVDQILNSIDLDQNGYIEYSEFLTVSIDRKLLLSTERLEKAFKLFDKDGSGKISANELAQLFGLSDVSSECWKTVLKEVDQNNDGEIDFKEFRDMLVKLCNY
Compound,growth inhibition [1],inhibition [2],inhibition [3] [%],growth inhibition [4],outcome [5],outcome [6],outcome [7],outcome [8]
Cc1cccc2[nH]c(-c3cccc(-c4cccc(NC(=O)CNc5ccc(C(N)=O)cc5)c4)c3)nc12,56% (active),15%,6,100% (active),inactive,inactive,inactive,inactive
Cc1cnc(N2CCN(CC3CCN(C)CC3)CC2)nc1Oc1ccc(-n2ccnc2)cc1,66% (active),9%,-3,99% (active),inactive,inactive,inactive,inactive
COc1ccc(-c2cnc(N)c(-c3ccc(C(N)=O)cc3)c2)cc1OC,98% (active),11%,4,96% (active),inactive,inactive,inactive,inactive
COc1ccc2nc(C)cc(NC3Cc4ccccc4C3)c2c1,13%,20%,5,98% (active),inactive,inactive,inactive,inactive
COC(=O)CCCCCOc1cc(Cc2cnc(N)nc2N)cc(OC)c1OC,-3%,-15%,2,90% (active),inactive,inactive,inactive,inactive
CO/C(=C\C=C\c1cc2cc(Cl)c(Cl)cc2[nH]1)C(=O)NCCCCN1CCN(c2ccccc2OC)CC1,96% (active),55% (active),-1,100% (active),inactive,inactive,inactive,inactive
COCCNCc1cccc(-c2cc3nccc(Nc4ccc(Oc5ccccc5)cc4)c3cc2Cl)c1,99% (active),-8%,1,99% (active),inactive,inactive,inactive,inactive
COc1cc2nc(Cl)nc(Nc3ccncc3)c2cc1OC,33%,11%,-2,86% (active),inactive,inactive,inactive,inactive
CO/C(=C\C=C\c1cc2cc(Cl)c(Cl)cc2[nH]1)C(=O)NCCCN1CCN(c2cccc(CCO)c2)CC1,32%,61% (active),-1,101% (active),inactive,inactive,inactive,inactive
C#CCOc1ccc2ccccc2c1CNCCCCCCNCc1c(OCC#C)ccc2ccccc12,98% (active),100% (active),-3,100% (active),inactive,inactive,inactive,inactive
NC(=O)c1ccc(-n2cnc3cc(F)ccc32)cc1OCc1ccccc1C(F)(F)F (tested in a mixture with another compound),93% (active),55% (active),3,97% (active),inactive,inactive,inactive,inactive
CN(C)c1cccc(-c2cnc3ccc(NCc4cccc(Cl)c4)nn23)c1,98% (active),11%,-3,99% (active),inactive,inactive,inactive,inactive
COc1ccc(-c2nonc2NC(=O)c2cccc(Cl)c2)cc1OC,63% (active),41%,4,98% (active),inactive,inactive,inactive,inactive
COc1cccc(OC2CCN(C(=O)c3ccc(-c4ccc(N5CCCC5=O)cc4C)cc3)CC2)c1,80% (active),42%,-3,85% (active),inactive,inactive,inactive,inactive
COCc1nc(N)nc(N)c1-c1ccc(Cl)c(Cl)c1,1%,4%,-1,84% (active),inactive,inactive,inactive,inactive
CC(C)CNCc1cccc(-c2ccccc2CN(C(=O)NCCc2ccccc2)C2CCN(Cc3ccccc3)CC2)c1,82% (active),42%,-6,89% (active),inactive,inactive,inactive,inactive
COc1ccc(CNC(=O)NC2CCN(c3ccnc(Nc4ccc(F)cc4)n3)C2)cc1 (stereo not drawn),78% (active),4%,-2,91% (active),inactive,inactive,inactive,inactive
CCCCCN1C(=O)C(c2ccccc2)(c2ccccc2)N=C1N,68% (active),18%,-1,97% (active),inactive,inactive,inactive,inactive
CCCC(C)c1cnc2nc(N)nc(N)c2c1C (stereo not drawn),1%,67% (active),3,95% (active),inactive,inactive,inactive,inactive
Cc1cccn2c(=O)c3cc(C(=O)NCc4cccnc4)c(=N)n(CCc4ccccc4)c3nc12,38%,-2%,-2,99% (active),inactive,inactive,inactive,inactive
NS(=O)(=O)c1cccc(-c2ccc3c(=O)[nH]cnc3c2)c1,100% (active),6%,4,99% (active),inactive,inactive,inactive,inactive

Compound,growth inhibition [1],inhibition [2],inhibition [3] [%],growth inhibition [4],outcome [5],outcome [6],outcome [7],outcome [8]
Cn1cncc1CCN(Cc1ccc(-c2ccc(C(F)(F)F)cc2)cc1)C(=O)Cn1c(SCc2cccc(F)c2F)cc(=O)c2ccccc21,90% (active),24%,-5,99% (active),inactive,inactive,inactive,inactive
OC(CNC1CCCCC1)Cn1c2ccc(I)cc2c2cc(I)ccc21 (stereo not drawn),93% (active),10%,2,100% (active),inactive,inactive,inactive,inactive
COc1ccc(C=NNc2cc(C)nc3ccccc23)c2ccccc12,69% (active),26%,-1,99% (active),inactive,inactive,inactive,inactive
Nc1nccc2ccc(-c3ccc(Oc4ccccc4)cc3)cc12,80% (active),36%,-3,98% (active),inactive,inactive,inactive,inactive
Cc1cc(N[C@@H](CC(C)C)C(=O)Nc2ccccc2)nc(NCC2CCCCC2)n1,95% (active),8%,1,101% (active),inactive,inactive,inactive,inactive
CCCCCCN1CCC(NCc2ccc(C(F)(F)F)cc2)CC1,47%,11%,-2,100% (active),inactive,inactive,inactive,inactive
COc1cc(Cc2cnc(N)nc2N)ccc1OCc1ccc(-c2ccccc2C#N)cc1,3%,32%,6,93% (active),inactive,inactive,inactive,inactive
OC(CN1c2ccccc2Sc2ccccc21)CN(C1CCCCC1)C1CCCCC1 (stereo not drawn),96% (active),46%,-5,99% (active),inactive,inactive,inactive,inactive
NC(=O)c1cccc(Nc2nccc(Nc3ccc4[nH]c(-c5ccccc5)cc4c3)n2)c1,98% (active),28%,-2,101% (active),inactive,inactive,inactive,inactive
Cc1c(O)cccc1Nc1ccnc2ccc(C(F)(F)F)cc12,51% (active),-15%,-2,96% (active),inactive,inactive,inactive,inactive
O=C(Nc1cc(Cl)ccc1-n1cncn1)C1(c2ccccc2)CC1,91% (active),3%,-2,98% (active),inactive,inactive,inactive,inactive
COC(=O)Cc1ccc(N)c2ccccc12,-1%,2%,-1,98% (active),inactive,inactive,inactive,inactive
CCc1cn2c3c(cc(C(=O)N[C@@H](Cc4ccccc4)[C@H](O)CNCC(C)C)cc13)N(C)S(=O)(=O)CC2,99% (active),-1%,-6,98% (active),inactive,inactive,inactive,inactive
COc1ccccc1CCNc1nc(C)cc(NCCC(=O)Nc2ccccc2)n1,24%,7%,0,101% (active),inactive,inactive,inactive,inactive
Cc1cc(N(CCCN(C)C)Cc2cc(F)cc(F)c2)nc(Nc2ccc(Cl)cc2)n1,97% (active),37%,-2,99% (active),inactive,inactive,inactive,inactive
Cc1cc(-c2cccc(CNCc3ccccc3)c2)ccc1S(=O)(=O)NCCN1CCCC1,58% (active),40%,1,98% (active),inactive,inactive,inactive,inactive
CN(C)c1ccc(CN2CCC(NC(=O)c3ccc(-c4cccc(F)c4)s3)CC2)cc1,18%,55% (active),-1,91% (active),inactive,inactive,inactive,inactive
O=C(NCCN1CCCC1)c1ccc(-c2cccc(-c3nc4ccc(F)cc4[nH]3)c2)cc1,2%,29%,1,100% (active),inactive,inactive,inactive,inactive
CCOc1cc(C)ccc1C1CCN(CCCCNC(=O)c2coc(-c3ccc(Cl)cc3)c2)CC1,30%,34%,-3,92% (active),inactive,inactive,inactive,inactive
O=C(/C=C/c1ccc(Cl)c(Cl)c1)NC1CCC(CN2CCC(c3coc4ccccc34)CC2)CC1 (stereo not drawn),41%,40%,3,102% (active),inactive,inactive,inactive,inactive
